Experimental findings from the supplement of paper PMC6135742 are described below.

Where “and” joins values, the source holds several entries; their conditions need not be identical. Identical values can stand only once. Counter-ions that a name gives are not always drawn. ± gives the standard deviation of the averaged measurements. The full ranking holds about 2,600 compounds; the median of “total cell number (DAPI+ nuclei) relative to DMSO vehicle control” is about -1.4, and the lowest 2% start at about -23. This excerpt belongs to a sample that is enriched for the lowest values.

In this test the test system is jimpy (Plp1 jimpy) mouse iPSC-derived oligodendrocyte progenitor cells. Briefly: total cell number (DAPI+ nuclei) relative to DMSO vehicle control (SDs above negative control mean); higher = more surviving cells. The conditions noted are these: 10 µM; 3 days. As for the experimental part:
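Primary phenotypic screen of >3,000 bioactive compounds (Selleck L1700 and Sigma LO1280 libraries) at a single dose of 10 µM. Compounds were added to jimpy (Plp1 mutant) mouse iPSC-derived OPCs at the start of thyroid hormone-induced oligodendrocyte differentiation, one well per compound in 384-well plates. After 3 days cells were stained for MBP, Sox10 and DAPI and imaged with an Operetta system. MBP+ oligodendrocyte number and total cell number were expressed as the number of SDs above the mean of the DMSO negative control on the same plate (n=16 control wells per plate). Hits were defined as >=4 SD for oligodendrocytes and >=2 SD for total cells.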
`Cc1c(C(=O)N2CCOc3ccc(-c4ccc(N)nc4)cc3C2)ccc(S(C)(=O)=O)c1F` gave a total cell number of -3.21.

As for `NOCC(=O)O` [O-(Carboxymethyl)hydroxylamine hemihydrochloride], the total cell number was determined as 1.52.

In turn, `N#Cc1c(O)c2c(-c3ccc(-c4ccccc4O)cc3)csc2[nH]c1=O` came in with a total cell number of 0.298.

In turn, `c1coc(CNc2ncnc3[nH]cnc23)c1` [Kinetin] showed a total cell number of 0.658.

In turn, `COc1cc(/C=C(\C#N)C(=O)Nc2nnc(C(F)(F)F)s2)ccc1OCc1ccc(C(F)(F)F)cc1C(F)(F)F` yielded a total cell number of -0.657.

Compound `Cc1cc(/C=C/C#N)cc(C)c1Nc1ccnc(Nc2ccc(C#N)cc2)n1` [Rilpivirine] gave a total cell number of -9.09.

In the case of `Oc1ccc(/C=C/c2cc(O)cc(O)c2)cc1` [Resveratrol], the total cell number was -2.54 ± 1.

`CCN(c1nc(N)c(C(=O)NC(=N)N)nc1Cl)C(C)C` [5-(N-Ethyl-N-isopropyl)amiloride]: the total cell number was -4.19.

Take `O=c1cc[nH]c(=S)[nH]1` [2-Thiouracil]: the total cell number is -0.0444.

For the compound `CS(=O)(=O)c1ccc(C(=O)Nc2ccc(Cl)c(-c3ccccn3)c2)c(Cl)c1` [Vismodegib (GDC-0449)], the total cell number was -1.63.

`CNC(=O)Nc1ccc(-c2nc(N3CC4CCC(C3)O4)c3cnn(C4CCC5(CC4)OCCO5)c3n2)cc1`: the total cell number is -8.93.

Regarding `COc1ccccc1N1CCN(CCCNc2c(C)c(=O)n(C)c(=O)n2C)CC1` [Urapidil, 5-Methyl-], the total cell number is -1.49.

As to `CCCCCCCCCCCCCCCCCCOP(=O)([O-])OC1CC[N+](C)(C)CC1` [Perifosine], the total cell number is -0.796.

`CN(C)CC(c1ccc(O)cc1)C1(O)CCCCC1` (stereo unspecified) [Desvenlafaxine] showed a total cell number of -0.735.

Consider `CN(C)CC(c1ccc(O)cc1)C1(O)CCCCC1` (stereo unspecified) [Desvenlafaxine Succinate], for which the total cell number is -3.69.

For `Oc1ccccc1O` [Pyrocatechol], the total cell number is -10.2.

Regarding `Nc1cc(=O)[nH]c(N)n1` [2,4-Diamino-6-pyrimidinone], the total cell number was -1.65.

`CC(C)(O)CC[C@@H](O)[C@](C)(O)[C@H]1CC[C@@]2(O)C3=CC(=O)[C@@H]4C[C@@H](O)[C@@H](O)C[C@]4(C)[C@H]3CC[C@]12C` [20-Hydroxyecdysone] had a total cell number of -0.544.

`CC(S)C(=O)NCC(=O)O` (stereo unspecified) [Tiopronin]: the total cell number is -2.65.

With `C=C(C)[C@@H]1CC=C(C(=O)O)CC1` [(-)-Perillic acid], the total cell number was -1.68.

With `CN(C)c1ccc(-c2nc3ncc(Cl)c(N4CCN(CC(=O)Nc5nccs5)CC4)c3[nH]2)cc1`, the total cell number stood at 1.85.

On to `O=C1CCC(N2C(=O)c3ccccc3C2=O)C(=O)N1` (racemic) [(±)-Thalidomide], for which the total cell number was -2.18.

Regarding `O=C1CCC[C@@H]2[C@H]3CCC[N+]4([O-])CCC[C@@H](CN12)[C@@H]34` (stereo partly specified) [Oxymatrine], the total cell number was -0.222.

Take `C#Cc1cccc(Nc2ncnc3cc(OC)c(OCCCCCCC(=O)NO)cc23)c1`: the total cell number was -18.7.

As to `COc1cc2c(N3CCN(C(=O)Nc4ccc(OC(C)C)cc4)CC3)ncnc2cc1OCCCN1CCCCC1` [Tandutinib (MLN518)], the total cell number is -10.3.

Compound `COc1cc2c(Nc3ccc(NC(=O)c4ccccc4)cc3)ncnc2cc1OCCCN1CCOCC1` displayed a total cell number of -26.6.

Compound `CCOC(=O)[C@@H](N)Cc1ccc(O)c(O)c1` [L-Dopa ethyl ester] displayed a total cell number of -2.07.

Compound `C=CCNC1=C2C[C@@H](C)C[C@H](OC)[C@H](O)[C@@H](C)/C=C(\C)[C@H](OC(N)=O)[C@@H](OC)/C=C\C=C(/C)C(=O)NC(=CC1=O)C2=O` [17-AAG (Tanespimycin)] yielded a total cell number of -25.

As for `COC1=C2C[C@@H](C)C[C@H](OC)[C@H](O)[C@@H](C)/C=C(\C)[C@H](OC(N)=O)[C@@H](OC)/C=C\C=C(/C)C(=O)NC(=CC1=O)C2=O` [Geldanamycin], the total cell number is -12.3.

Compound `CO[C@H]1/C=C\C=C(/C)C(=O)NC2=CC(=O)C(NCCN(C)C)=C(C[C@@H](C)C[C@H](OC)[C@H](O)[C@@H](C)/C=C(\C)[C@@H]1OC(N)=O)C2=O` [17-DMAG (Alvespimycin) HCl] gave a total cell number of -26.5.

`CN(NC(=O)CC(=O)NN(C)C(=S)c1ccccc1)C(=S)c1ccccc1` [Elesclomol (STA-4783)] gave a total cell number of -1.04.

As to `CCC(C)(Oc1ccc(C2(c3ccc(OC(C)(CC)C(=O)O)cc3)CCCCC2)cc1)C(=O)O` (stereo unspecified) [Clinofibrate], the total cell number came out at 1.25.

Compound `N[C@H]1C[C@@H]1c1ccc(-c2cccc(O)c2)cc1` had a total cell number of -3.31.

For the compound `Cc1ccc(C(=O)Cn2c3c(sc2=N)CCCC3)cc1` [Pifithrin-? (PFT?)], the total cell number came out at 1.69.

As for `OC[C@H]1O[C@@H](n2cnc3c(N[C@H]4CCC[C@@H]4O)ncnc32)[C@H](O)[C@@H]1O`, the total cell number was determined as 0.458.

`CC(Cc1ccc(O)c(O)c1)(NN)C(=O)O` (stereo not drawn) [S-(-)-Carbidopa] gave a total cell number of -1.61.

As for `Cc1cc(Cn2cnc3c2C[C@@H](C(=O)O)N(C(=O)C(c2ccccc2)c2ccccc2)C3)ccc1N`, the total cell number was -6.04.

With `O=C(Nc1ccccc1-c1cn2c(CN3CCNCC3)csc2n1)c1cnc2ccccc2n1`, the total cell number was -27.8.

`C=C1C[C@@]23CC[C@H]4[C@@](C)(CCC[C@@]4(C)C(=O)O)[C@@H]2CC[C@]1(O)C3` [Steviol] displayed a total cell number of -0.619.

In turn, `Cc1cc(NC(=O)Nc2ccc3c(ccn3C)c2)sn1` yielded a total cell number of -1.4.

Take `CC(C)c1cc(-c2n[nH]c(=O)n2-c2ccc3c(ccn3C)c2)c(O)cc1O` [Ganetespib (STA-9090)]: the total cell number is -25.4.

For `CN(C[C@@H]1COCCO1)S(=O)(=O)Nc1ccc2ccc3ncc(-c4cnn(C)c4)cc3c(=O)c2c1`, the total cell number was -9.05.

`Cc1ccc(C(=O)N(CCCN)[C@@H](c2oc3cc(Cl)ccc3c(=O)c2Cc2ccccc2)C(C)C)cc1`: the total cell number was -15.1.

Compound `Cc1ccc(C(=O)N(CCCN)[C@@H](c2nc3cc(Cl)ccc3c(=O)n2Cc2ccccc2)C(C)C)cc1` displayed a total cell number of -27.5.

The compound `CNC(=O)CN(CCN(CCN(CC(=O)[O-])CC(=O)NC)CC(=O)[O-])CC(=O)[O-].[Gd+3]` [Gadodiamide] showed a total cell number of -14.9.

The compound `C=CCNC(N)=S` [Allylthiourea] gave a total cell number of 6.27.

Turning to `CCc1ccc(OCc2ccccc2C(=O)Nc2ccc3nc(C)cc(N)c3c2)cc1`, the total cell number was -12.5.

In turn, `COc1cc2nccc(Oc3ccc(NC(=O)Nc4cc(C)on4)c(Cl)c3)c2cc1OC` [Tivozanib (AV-951)] registered a total cell number of -23.5.

Compound `COc1cc2nccc(Oc3ccc(NC(=O)NC4CC4)c(Cl)c3)c2cc1C(N)=O` [Lenvatinib (E7080)] returned a total cell number of -9.34.

As for `COc1cc(OC)c(NC(=O)Nc2cc(C)on2)cc1Cl`, the total cell number is -0.876.

Compound `Nc1nccc2c1ncn2C1C=C(CO)C(O)C1O` (stereo unspecified) [3-Deazaneplanocin A (DZNeP)] registered a total cell number of -9.16.

In the case of `CN(C)C[C@H](O)Cn1c2ccc(Br)cc2c2cc(Br)ccc21` (racemic) [Wiskostatin], the total cell number was -4.17.

Take `Nc1n[n+]([O-])c2ccccc2[n+]1[O-]` [Tirapazamine]: the total cell number was -6.5.

The compound `COc1ccc2[nH]c([S@@+]([O-])Cc3ncc(C)c(OC)c3C)nc2c1` [Esomeprazole magnesium dihydrate] gave a total cell number of -0.604.

In turn, `COc1ccc2[nH]c([S@@+]([O-])Cc3ncc(C)c(OC)c3C)nc2c1` [Esomeprazole Sodium] showed a total cell number of 1.8.

As to `COc1ccc2[nH]c([S+]([O-])Cc3ncc(C)c(OC)c3C)nc2c1` (stereo unspecified) [Omeprazole], the total cell number came out at 5.38.

In turn, `COc1c(C)cnc(Cn2cnc3c(Cl)nc(N)nc32)c1C` returned a total cell number of -26.3.

As for `CC(C)(C)C(=O)Oc1ccc(S(=O)(=O)Nc2ccccc2C(=O)NCC(=O)O)cc1` [Sivelestat sodium salt hydrate], the total cell number worked out at 0.0346.

In the case of `OCCN1CCN(CC/C=C2/c3ccccc3Sc3ccc(C(F)(F)F)cc32)CC1` [cis-(Z)-Flupenthixol dihydrochloride], the total cell number was -7.96.

Compound `O=C(CCCCCN1C(=O)c2cccc3cccc(c23)C1=O)NO` [Scriptaid] yielded a total cell number of -6.21.

Regarding `CN(C)CCN1C(=O)c2cccc3cc(N)cc(c23)C1=O` [Amonafide], the total cell number is -24.

In the case of `CC(NC(=O)c1ccccc1/N=C/c1c(O)ccc2ccccc12)c1ccccc1` (stereo unspecified) [Sirtinol], the total cell number is -0.73.

`CCC(=O)O[C@]1(C(=O)CCl)[C@@H](C)C[C@H]2[C@@H]3C[C@H](F)C4=CC(=O)C=C[C@]4(C)[C@@]3(F)[C@@H](O)C[C@@]21C` [Halobetasol Propionate] showed a total cell number of 10.4.

As to `O=C(O)CC[C@H]1CC[C@@](c2cc(F)ccc2F)(S(=O)(=O)c2ccc(Cl)cc2)CC1`, the total cell number is 0.0291.

`CC(C)(C)c1cnc(CSc2cnc(NC(=O)C3CCNCC3)s2)o1`: the total cell number is -22.9.

`Nc1ncnc2c1nc(Br)n2C1OC2COP(=O)(O)O[C@@H]2C1O` (stereo partly specified) [8-Bromo-cAMP sodium] had a total cell number of -0.722.

The compound `CC(C)[C@H]1C(=O)N[C@@H](CCCNC(=N)N)C(=O)NCC(=O)N[C@@H](CC(=O)O)C(=O)N[C@H](Cc2ccccc2)C(=O)N1C` [Cilengitide] had a total cell number of 1.19.

Take `COc1cc(Nc2c(C#N)cnc3cc(OCCCN4CCN(C)CC4)c(OC)cc23)c(Cl)cc1Cl` [Bosutinib (SKI-606)]: the total cell number was -26.4.

In turn, `COc1cc(C(=O)OCCCN2CCCN(CCCOC(=O)c3cc(OC)c(OC)c(OC)c3)CC2)cc(OC)c1OC` [Dilazep hydrochloride] registered a total cell number of -5.8.

Consider `COc1cc(Nc2c(C#N)cnc3cc(OCCCN4CCN(C)CC4)c(OC)cc23)c(Cl)cc1Cl` [Bosutinib], for which the total cell number was -10.5.

For `COc1cc2/c(=N/c3ccc(Br)cc3F)nc[nH]c2cc1OCC1CCN(C)CC1` [Vandetanib (ZD6474)], the total cell number is -26.7.

Turning to `COc1cc2nc(N3CCCN(C)CC3)nc(NC3CCN(Cc4ccccc4)CC3)c2cc1OC`, the total cell number was -10.1 and -15.2.

In turn, `COc1ccc(C[C@H](NC(=O)[C@H](C)NC(=O)CN2CCOCC2)C(=O)N[C@@H](Cc2ccccc2)C(=O)[C@@]2(C)CO2)cc1` displayed a total cell number of -12.1.

On to `CC(C)(N)c1ncc(-c2ccc(OC(F)(F)F)cc2)[nH]1`, for which the total cell number was -3.28.

Regarding `Oc1cccc(-c2nc(N3CCOCC3)c3oc4ncccc4c3n2)c1`, the total cell number was -21.

The compound `N#CC(C#N)=C(N)/C(C#N)=C/c1cc(O)c(O)c(O)c1` [Tyrphostin 51] had a total cell number of -1.44.
